Assay outcomes (PubChem BioAssay)
Pf Dd2 growth – qHTS Primary assay for Inhibitors of Plasmodium falciparum Dd2 growth in vitro | P. falciparum Dd2 growth, SYBR Green, 72 h | Potency, µM (titrated, usually from 28.9 µM), without a hit: top-dose activity, negative = inhibition, usual class: inhibitors | 120,000 compounds, 4.3% hits; active = well fitted inhibition curve with a large enough effect;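 note: plate controls were DMSO vehicle for no effect and reference drug for full effect; nearly all actives have a fitted effect of over 65% in size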
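Readout: SYBR Green fluorescence, 485 nm excitation, 535 nm emission, after ~16 h lysis at 37C. Before that, Dd2-infected red cells (2.5% hematocrit) grew 72 h with compound, 29 uM top final concentration.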
The depositor's hits bear a star; i = inactive; [ ] = another dose, or the depositor's remark. The sample as a whole holds a higher share of hits than the screen did. Potency is the fitted concentration of half-maximal effect.

SMILES	Pf Dd2 growth
CN(C)C(=O)C1CN(C(=O)Nc2cccc(C(F)(F)F)c2)CC12CCOCC2 (stereo not given)	-1%
COc1cc(NC(=O)c2cccc(F)c2)ccc1NC(=O)c1cc2ccccc2o1	6%
COc1ccccc1N1CCN(C(=O)CCc2conc2-c2ccc(C)cc2)CC1	-12%
COCCNC(=O)[C@@H]1C[C@H](Oc2cccnc2)CN1C(=O)c1ccc(C)s1	14%
CC1CCCN(c2ncnc3c2CN(c2ccccc2F)C(=O)CN3C)C1 (stereo not given)	-11%
CC(C)c1ccc(CC(=O)N2CCCc3ncc(C(=O)NCc4cccc(F)c4)cc32)cc1	i
Cc1nc(C)c(C(=O)N2CCC3(CC2)CCC(O)(CN(C)C)CC3)s1	-5%
N#Cc1ccccc1N1CCN(C(=O)CCc2ccc(F)c(F)c2)CC1=O	1%
Cc1ccc(-n2ncc(C(=O)NC3CCCC3)c2C2CCN(C(=O)OC(C)(C)C)CC2)c(C)c1	10µM*
O=C(c1ccc(Cl)cc1)N1CC2(CCCN2Cc2ccc(C(F)(F)F)cc2)Cc2ccccc21 (stereo not given)	10µM*
CCCNC(=O)CC1CCCN(c2cn[nH]c(=O)c2)C1 (stereo not given)	48%
COc1ccccc1-c1[nH]ncc1CN1CCC2(CC1)CC(O)CCO2 (stereo not given)	44%
O=C(c1ccco1)N1CCN(C(=O)C2CCc3ncc(-c4ccsc4)n3C2)CC1 (stereo not given)	-18%
CC(C)c1nnc2ccc(N3CCCC3)nn12	23%
COCCC1(C(=O)O)CCCN(C(=O)N2CCN(C)CC2)C1 (stereo not given)	-11%
CN(C)Cc1ccc(-c2cc3c(ccn3Cc3ccncc3)c(N3CCOCC3)n2)cc1	11µM*
COc1ccc(-c2cc([C@H]3CN4CC[C@H]3C[C@@H]4CNC(=O)c3ccc(C)cc3)n(C)n2)cc1OC	-9%
O=[S+]1([O-])NCC2(CCN(CC3CCOCC3)CC2)Oc2ncccc21	3%
O=C(NC(=O)c1cccc(F)c1)Nc1ccc(-c2cc(C(F)(F)F)nn2-c2ccccc2)cc1	-18%
CCOC(=O)COc1ccc(C2C(C(=O)OC)=C(C)NC3=C2C(=O)c2ccccc23)cc1Cl (stereo not given)	-6%
C[C@@H](NC(=O)Nc1ccccc1)c1onc(-c2ccc(Cl)cc2)c1C(=O)O	23%[44.1 µM]
CN(Cc1cccc(-c2nn[nH]n2)c1)c1cc(C2CC(N)C2)ncn1 (stereo not given)	-13%
COc1cccc(N2CC(C(=O)N3CCCC3)NC2=O)c1 (stereo not given)	6%[44.1 µM]
O=C(c1ccco1)N1CC2CC(C1)[C@H]1CCCC(=O)N1C2 (stereo not given in full)	-5%
Cc1ccc(C)c(C(=O)Nc2ccc3c(N4CCCC4)ncnc3c2)c1	2.5µM*
SMILES	Pf Dd2 growth
CCOC(=O)C1CCCCN1C(=O)c1c(C)oc2c1CN(Cc1cccc(F)c1)CC2 (stereo not given)	6.3µM*
CNC(=O)[C@@H]1C[C@@H](n2cc(CNC(=O)Nc3cccc(Cl)c3)nn2)CN1	-9%
COc1cccc([S+](=O)([O-])N2CCC3(CC2)CC(=O)c2ccc(Cl)cc2O3)c1	-21%
O=C(NCCc1ccccc1)c1ccc2nc(CCc3ccccc3)oc2c1	50%
C=C[C@H]1CN2CC[C@H]1C[C@@H]2CNS(=O)(=O)Cc1ccccc1	7.1µM*
CC(C)CNc1nccc(C2(c3ccccc3Cl)CCNCC2)n1	5µM*
O=C(CCc1nc2ccccc2[nH]1)NC1CCN(C(=O)N2CC3CC(C2)[C@H]2CCCC(=O)N2C3)CC1 (stereo not given in full)	-23%
COc1ccc(N2C(=O)CSC23C(=O)N(CC(N)=O)c2ccccc23)cc1 (stereo not given)	7%
O=C1COCC2(CN1)CN(Cc1ccc3c(c1)CCO3)C2	i
Cc1cn2nc(C(=O)Nc3ccccc3C)cc2c(N(C)Cc2ccccc2)n1	-13%
N#Cc1cccc(CN2CCOC[C@H](O)C2)c1	-2%[44.1 µM]
COc1cc(C(=O)Nc2nc3c(s2)C[C@]2(C)CC[C@@H]4[C@H](OC(=O)[C@H]4C)[C@H]2[C@@H]3C)cc(OC)c1OC	-25%
CCOc1ccc(N2CC(c3nc4ccccc4n3CC(C)C)CC2=O)cc1 (stereo not given)	-4%
CC1=C[C@@H](CNC(=O)CN(C)C)[C@H](C(C)C)C[C@H]1Cc1nc2ccccc2[nH]1	i
O=C(COc1cccc(-c2nnc3n2CCCC3)c1)Nc1ccc(Cl)cc1F	-29%
Cc1[nH]cnc1CN1CCCC(c2nnc(CN3CCC(O)CC3)n2C)C1 (stereo not given)	4%
Cc1ccccc1Nc1c(-c2ccc(Cl)s2)nc2cccc(C)n12	-19%
Cc1cn2nc(C(=O)N3CCN(c4ccccc4)CC3)cc2c(N(C)Cc2ccccc2)n1	-8%
CN(C(=O)Cc1ccsc1)C1CCc2nn(C)c(=O)n2CC1 (stereo not given)	24%
CCCC(=O)N1CCC2(CC1)C(=O)N(CC)c1ccccc12	54%
Cn1c(Cn2ccnc2)nnc1C1CCCN(C(=O)c2ccc(CO)o2)C1 (stereo not given)	2%
CC(=O)N(C1CCOCC1)C1CCN(S(=O)(=O)c2ccccc2)CC1	-13%
COCc1ccc(C(=O)N2CC[C@](C)(O)[C@H](C)C2)s1	-16%
Cc1ccc(Nc2c(-c3cccc(Cl)c3)nc3cccc(C)n23)cc1	i
Cc1ccccc1NS(=O)(=O)c1ccc2c(c1)NC(=O)CCS2	-8%
SMILES	Pf Dd2 growth
Cc1ccc(C)c(NC(=O)c2nnn(CC(=O)Nc3cccc(C)c3C)c2N)c1	2%
O=C(Nc1ccc([C@@H](O)[C@H]2COCC(=O)N2Cc2ccccc2)cc1)c1ccc(F)cc1	i
CN(C)C[C@@H]1CN(c2ncccn2)C[C@H]1NC(=O)c1ccccc1Cl	-16%
O=C1Nc2ccccc2CN(CC2CCCCC2)C12CCNCC2	11µM*
CN1CCN([C@@H]2[C@H](O)[C@H](CO)O[C@@H]2CNS(=O)(=O)c2cccs2)CC1	24%
COc1ccc(C(=O)N2CCOCC3(CN(Cc4ccccc4)C3)C2)c(OC)n1	0.89µM*
Cc1oc(-c2ccc(C(F)(F)F)cc2)nc1CN(C)C(C)c1cccs1 (stereo not given)	-18%
O=c1[nH]ccn1C1CCN([S+](=O)([O-])c2cccs2)CC1	24%[44.1 µM]
Cc1cc(F)ccc1NC(=O)Cn1nc(N2CCN(c3ccccc3)CC2)ccc1=O	9%
COc1ccc2[nH]cc(CCN=C(NC(=O)c3ccccc3C)Nc3nc(C)cc(C)n3)c2c1	8.9µM*
Cc1cccc(NC(=O)N2CCC(Cc3nc(-c4ccccc4)n[nH]3)CC2)c1	1.6µM*
COCCn1ncc(N2CCCC(CC(=O)NCCc3ccccc3)C2)cc1=O (stereo not given)	-17%
O=C1COc2ccc(NCc3cccs3)nc2CN1Cc1ccc(C(F)(F)F)cc1	-25%[44.1 µM]
Clc1cc(NC2CCOCC2)n2nccc2n1	i
COc1ccc(NC(=O)c2nnn(CC(=O)Nc3cc(C)cc(C)c3)c2N)c(OC)c1	-10%
O=C(N1CCc2c(nc[nH]c2=O)C1)C1(S(=O)(=O)c2ccccc2)CC1	0%
COc1ccc(C(=O)N2CC3(CCN(C)CC3)c3cc(OC)c(OCc4ccccc4)cc32)cn1	i
